Assay results as given in PubChem BioAssay AID624255 (Broad Institute, 2012).
In all, about 77,000 compounds went through this assay and about 4,600 (6%) were called active. Roughly 1% stayed inconclusive and do not appear here. The sample holds actives, similar compounds and a random draw of the others, so the mix is not that of the screen. A number with no mark means an inactive call.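 How the source made its calls: active means mean inhibition above about 93%, with at least 55% of replicates each passing it (limit read from the data, passing the limit was not always enough); inconclusive means only one of those two conditions holds; inactive means neither condition holds.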

assay: growth inhibition of T. cruzi in host fibroblasts – cell-based, beta-gal Tulahuen parasites, NIH3T3 host, luminescence, primary screen (AID 624255); settings: T. cruzi beta-gal in NIH3T3, GalScreen luminescence, 90 h; at 8.34 µM; active compounds read high

SMILES	inhibition
COc1ccc(S(=O)(=O)N2C[C@@H](O)COC[C@H]3O[C@H](CC(=O)N[C@H]4CCN(Cc5ccccc5)C4)CC[C@@H]32)cc1	77.6%
CC(C)NC(=O)N(C)C[C@H]1OCCCC[C@H](C)Oc2ccc(NS(=O)(=O)c3ccc(Cl)cc3)cc2C(=O)N([C@@H](C)CO)C[C@H]1C	-6.73%
COc1cccc(C#Cc2ccc([C@@H]3[C@H](C#N)N[C@H]3CO)cc2)c1	101% (active)
CC(C)NC(=O)N(C)C[C@@H]1OCCCC[C@@H](C)Oc2ccc(NC(=O)c3ccccc3)cc2C(=O)N([C@@H](C)CO)C[C@H]1C	30.5%
CN(C)C(=O)c1ccc(-c2ccc3c(c2)[C@H]2[C@H](CCN2C(=O)c2ccc4c(c2)OCO4)[C@H](CO)N3)cc1	99.5% (active)
O=C(C[C@@H]1CC[C@@H]2[C@H](COC[C@@H](O)CN2S(=O)(=O)c2ccccc2)O1)NCC1CCCCC1	34.1%
Cc1ccc(S(=O)(=O)N(C)C[C@H]2OCc3ccccc3-c3ccccc3C(=O)N([C@@H](C)CO)C[C@@H]2C)cc1	81.8%
C[C@@H]1CCCCO[C@@H](CN(C)S(C)(=O)=O)[C@@H](C)CN([C@@H](C)CO)C(=O)c2cc(NS(=O)(=O)c3ccc(Cl)cc3)ccc2O1	46.7%
O=C(N[C@@H]1CC[C@H](CCn2cc(-c3ccccc3)nn2)O[C@H]1CO)c1cnccn1	20.6%
O=C(Nc1cccc(F)c1)N1CCCCN2[C@H](CO)[C@H](c3ccc(C#CC4CC4)cc3)[C@@H]2C1	122% (active)
O=C(C[C@H]1C[C@H]2c3cc(NC(=O)CC4CC4)ccc3O[C@H]2[C@H](CO)O1)NCc1cc(F)ccc1F	-48.8%
COc1ccc(S(=O)(=O)Nc2ccc3c(c2)C(=O)N(C)C[C@@H](OC)[C@H](C)CN(C(=O)NC(C)C)[C@H](C)CO3)cc1	-70.7%
C[C@@H]1CN([C@@H](C)CO)S(=O)(=O)c2ccc(-c3ccncc3)cc2O[C@@H]1CN(C)C(=O)C1CCC1	76.2%
C/C=C/c1ccc2c(c1)O[C@H](CN(C)C(=O)Nc1ccccc1)[C@H](C)CN([C@@H](C)CO)S2(=O)=O	45.2%
N#C[C@H]1[C@@H](c2ccc(C3=CCCCC3)cc2)[C@@H](CO)N1C(=O)NC1CCCCC1	101% (active)
N#Cc1cccc(-c2ccc3c(c2)[C@H]2[C@H](CCN2Cc2ccc4c(c2)OCO4)[C@@H](CO)N3)c1	27.1%
COc1cccc(NC(=O)C[C@H]2CC[C@@H]3[C@H](COc4ccc(NC(C)=O)cc4C(=O)N3C)O2)c1	-37.9%
C[C@@H]1CN([C@H](C)CO)C(=O)c2cc(C3=CCCC3)cnc2O[C@@H]1CN(C)C(=O)Nc1ccc(F)cc1	15.9%
CCCNC(=O)c1cc2c(c(-c3cccc(-c4ccc(F)cc4)c3)n1)[C@@H](CCO)N([S@](=O)C(C)(C)C)C2	87.5%
CN1CCN(C(=O)C[C@H]2C[C@@H]3c4cc(NC(=O)Nc5ccc(C(F)(F)F)cc5)ccc4O[C@@H]3[C@H](CO)O2)CC1	-59.1%
O=C(c1ccccn1)N1CC[C@@H]2[C@H]1c1cc(-c3ccccc3)ccc1N[C@@H]2CO	106% (active)

SMILES	inhibition
C[C@@H]1CN([C@H](C)CO)S(=O)(=O)c2ccc(-c3cccc(F)c3)cc2O[C@H]1CN(C)S(=O)(=O)c1ccc(F)cc1	118% (active)
CCCN(C)C[C@@H]1Oc2cc(C#CC3CCCCC3)ccc2S(=O)(=O)N([C@@H](C)CO)C[C@@H]1C	42.1%
CC(C)C#Cc1ccc2c(c1)O[C@H](CN(C)CC1CCOCC1)[C@@H](C)CN([C@H](C)CO)S2(=O)=O	93.8%
COc1ccc(S(=O)(=O)N2CC[C@H]3[C@@H](CO)N(C)c4ccc(C#Cc5ccccc5OC)cc4[C@H]32)cc1	52%
O=C(NCC[C@@H]1CC[C@@H](NC(=O)c2ccccc2F)[C@H](CO)O1)c1ccc2c(c1)OCO2	20.7%
CNC(=O)C[C@@H]1CC[C@@H]2[C@@H](COc3ccc(NC(=O)Cc4cccs4)cc3C(=O)N2C)O1	-40.4%
O=C(Cc1ccncc1)NCC[C@@H]1CC[C@H](NC(=O)Nc2ccc(Cl)cc2)[C@@H](CO)O1	37%
COc1cccc(-c2ccc3n(c2=O)C[C@@H]2[C@@H](CO)[C@H](C(=O)NCC4CC4)N(C(=O)NC(C)C)[C@H]32)c1	-3.92%
COc1ccc(S(=O)(=O)N2CCCCN3[C@H](C2)[C@H](c2ccc(C4=CCCC4)cc2)[C@@H]3CO)cc1	7.54%
CO[C@@H]1CN(C)C(=O)c2ccc(NC(=O)Nc3cc(Cl)cc(Cl)c3)cc2OC[C@H](C)NC[C@H]1C	-5.93%
OC[C@H]1[C@H](c2ccc(-c3cccc(F)c3)cc2)[C@@H]2CN(Cc3cncnc3)CCCCN12	107% (active)
COc1ccc(NC(=O)N(C)C[C@H]2OCCCC[C@H](C)Oc3ccc(NS(C)(=O)=O)cc3C(=O)N([C@H](C)CO)C[C@@H]2C)cc1	42.5%
C[C@@H]1CN([C@H](C)CO)C(=O)c2cc(NC(=O)Nc3ccc4c(c3)OCO4)ccc2O[C@@H](C)CCCCO[C@@H]1CN(C)Cc1ccc2c(c1)OCO2	81.6%
CC(C)CC#Cc1cnc2c(c1)C(=O)N([C@H](C)CO)C[C@H](C)[C@@H](CN(C)C(=O)Cc1cccnc1)O2	3.64%
COCC#Cc1ccc2c(c1)O[C@H](CN(C)C(=O)CC1CC1)[C@@H](C)CN([C@@H](C)CO)S2(=O)=O	72.2%
COc1ccc(NC(=O)N[C@H]2CC[C@@H](CCNC(=O)c3cc(Cl)cc(Cl)c3)O[C@H]2CO)cc1	-22.3%
CCN1[C@@H]2Cn3c(ccc(-c4cccnc4)c3=O)[C@H]1[C@@H](C(=O)NC1CCCCC1)[C@@H]2CO	-16.4%
C[C@@H]1CCCCO[C@H](CN(C)Cc2ccc(Cl)c(Cl)c2)[C@@H](C)CN([C@@H](C)CO)C(=O)c2cc(NC(=O)Nc3ccccc3)ccc2O1	70.7%
O=C(CC1CC1)N1[C@H](CO)[C@@H]2c3ccccc3N(S(=O)(=O)c3ccc(F)cc3)C[C@@H]21	18.3%
C[C@H]1CCCCO[C@H](CN(C)CC2CC2)[C@@H](C)CN([C@@H](C)CO)C(=O)c2cc(NS(C)(=O)=O)ccc2O1	4.98%
COCC#Cc1ccc([C@@H]2[C@@H](CO)N3CCCCN(C(=O)COC)C[C@@H]23)cc1	12.3%
